Experimental data taken from PubChem BioAssay (Tox21).
Several values for one entry are separate records, joined by “and”; a condition that tells them apart may be missing. Equal values may be shown once. Inconclusive results are not listed. Where a structure was tested more than once in an assay, its records may differ in their call. Activity calls are given as the source filed them. Unless noted, the call rests on the fitted dose curve.

Key:
Aromatase (Homo sapiens) = Aromatase (Homo sapiens) (UniProt P11511); assay: qHTS assay to identify aromatase inhibitors (AID 743083; active means well fitted curve in the direction sought with a large enough effect in the repeat runs; an effect the other way counts as inactive or inconclusive; further: nearly all actives have a fitted effect of over 55% in size; further: potency means the concentration at half of the fitted maximal effect)
Aromatase (Homo sapiens), sequence (P11511 whole entry, looked up): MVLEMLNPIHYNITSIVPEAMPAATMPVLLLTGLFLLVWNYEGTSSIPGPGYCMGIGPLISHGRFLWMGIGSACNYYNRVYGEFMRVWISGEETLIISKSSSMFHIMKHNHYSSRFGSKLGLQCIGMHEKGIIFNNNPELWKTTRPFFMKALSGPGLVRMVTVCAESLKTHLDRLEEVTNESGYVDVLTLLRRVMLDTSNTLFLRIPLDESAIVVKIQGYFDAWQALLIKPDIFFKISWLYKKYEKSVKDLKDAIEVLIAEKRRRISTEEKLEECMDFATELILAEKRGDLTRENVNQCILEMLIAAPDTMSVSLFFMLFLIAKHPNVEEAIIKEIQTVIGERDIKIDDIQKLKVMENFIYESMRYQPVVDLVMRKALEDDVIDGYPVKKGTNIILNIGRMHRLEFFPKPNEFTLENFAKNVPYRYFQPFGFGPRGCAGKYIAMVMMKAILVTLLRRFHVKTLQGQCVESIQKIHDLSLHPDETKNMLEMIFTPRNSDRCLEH

[1] = molecular target: Aryl hydrocarbon receptor (Homo sapiens) (UniProt P35869); assay: qHTS assay to identify small molecule that activate the aryl hydrocarbon receptor (AhR) signaling pathway (AID 743085; active means well fitted curve in the direction sought with a large enough effect in the repeat runs; an effect the other way counts as inactive or inconclusive; further: nearly all actives have a fitted effect of over 15% in size; further: potency means the concentration at half of the fitted maximal effect;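 on activation: HG2L7.5c1 human HepG2 liver cells with stably integrated DRE-driven firefly reporter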)
Aryl hydrocarbon receptor (Homo sapiens), sequence (P35869 whole entry, looked up): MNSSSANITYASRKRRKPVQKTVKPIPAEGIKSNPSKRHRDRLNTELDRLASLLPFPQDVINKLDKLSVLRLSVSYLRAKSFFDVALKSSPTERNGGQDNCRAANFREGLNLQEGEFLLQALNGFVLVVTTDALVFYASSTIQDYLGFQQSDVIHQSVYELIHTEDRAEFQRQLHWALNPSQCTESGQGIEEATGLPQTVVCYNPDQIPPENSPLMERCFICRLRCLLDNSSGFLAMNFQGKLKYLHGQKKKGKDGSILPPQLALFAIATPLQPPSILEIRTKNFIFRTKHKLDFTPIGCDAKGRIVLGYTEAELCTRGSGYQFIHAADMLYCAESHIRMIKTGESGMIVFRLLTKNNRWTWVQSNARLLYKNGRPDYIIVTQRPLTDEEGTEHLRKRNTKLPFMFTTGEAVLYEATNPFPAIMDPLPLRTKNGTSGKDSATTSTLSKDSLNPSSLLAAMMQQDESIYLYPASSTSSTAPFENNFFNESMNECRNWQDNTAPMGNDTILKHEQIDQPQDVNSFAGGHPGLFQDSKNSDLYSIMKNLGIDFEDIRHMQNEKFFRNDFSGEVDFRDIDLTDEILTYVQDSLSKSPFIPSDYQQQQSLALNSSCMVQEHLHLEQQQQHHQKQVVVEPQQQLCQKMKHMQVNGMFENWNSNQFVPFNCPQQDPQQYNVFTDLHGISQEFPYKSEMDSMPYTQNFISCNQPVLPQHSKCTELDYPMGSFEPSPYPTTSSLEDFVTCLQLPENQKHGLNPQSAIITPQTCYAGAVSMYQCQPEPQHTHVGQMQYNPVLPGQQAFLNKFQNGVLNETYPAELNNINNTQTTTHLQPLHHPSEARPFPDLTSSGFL
How it was run: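 Stably transfected human liver carcinoma cells (HG2L7.5c1; 20 DRE-firefly luciferase) were incubated 5 h, dosed, and kept 24 h at 37C. Agonism was scored from increased luciferase luminescence.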

[2] = qHTS assay to identify small molecule antagonists of the retinoic acid receptor (RAR) signaling pathway (AID 1159552; active means well fitted curve in the direction sought with a large enough effect in the repeat runs; an effect the other way counts as inactive or inconclusive; further: nearly all actives have a fitted effect of over 50% in size; further: potency means the concentration at half of the fitted maximal effect)
How it was run: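 Test chemicals and DMSO controls were pin-transferred onto C3RL4 cells a day after seeding; retinol (1 uM final) followed at once. Luminescent reporter output was quantified after 6 hr of co-incubation and 30 min with detection reagent.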

[3] = molecular target: Acetylcholinesterase (Homo sapiens) (UniProt P22303); assay: Acetylcholinesterase (AChE) small molecule antagonists: colormetric cell-based qHTS assay (AID 1347395); further: nearly all actives have a fitted effect of over 30% in size
Acetylcholinesterase (Homo sapiens), sequence (P22303 whole entry, looked up): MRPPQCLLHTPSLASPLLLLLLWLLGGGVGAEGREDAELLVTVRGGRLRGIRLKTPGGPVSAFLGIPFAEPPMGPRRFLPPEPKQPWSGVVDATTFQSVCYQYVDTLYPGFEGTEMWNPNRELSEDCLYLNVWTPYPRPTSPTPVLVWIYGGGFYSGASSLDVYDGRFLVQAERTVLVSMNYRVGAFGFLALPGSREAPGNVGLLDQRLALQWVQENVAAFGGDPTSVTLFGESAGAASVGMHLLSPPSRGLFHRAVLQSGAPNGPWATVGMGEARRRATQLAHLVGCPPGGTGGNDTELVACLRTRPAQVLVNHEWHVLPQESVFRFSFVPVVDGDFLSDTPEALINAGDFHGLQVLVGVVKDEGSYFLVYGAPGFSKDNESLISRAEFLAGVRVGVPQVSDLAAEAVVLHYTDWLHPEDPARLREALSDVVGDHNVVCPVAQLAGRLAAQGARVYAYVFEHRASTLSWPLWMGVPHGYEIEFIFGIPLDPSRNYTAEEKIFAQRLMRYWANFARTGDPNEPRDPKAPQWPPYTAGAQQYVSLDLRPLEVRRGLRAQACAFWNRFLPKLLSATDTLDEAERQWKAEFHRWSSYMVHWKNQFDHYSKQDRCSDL
How it was run: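 After overnight attachment at 37 C, SH-SY5Y cells get 30 min compound exposure; detection cocktail (acetylthiocholine, DTNB) then incubates 90 min at 37 C, and absorbance reflects AChE-generated thiocholine.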

[4] = molecular target: Acetylcholinesterase (Homo sapiens) (UniProt P22303); assay: Acetylcholinesterase (AChE) small molecule antagonists: enzyme-based qHTS assay (AID 1347397); settings: Potency: AChE enzyme activity inhibition; outcome: AChE enzyme activity inhibition; further: nearly all actives have a fitted effect of over 55% in size
How it was run: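 Compound or DMSO vehicle was pin-transferred onto recombinant human AChE (50 mU/mL as dispensed) and left 30 min at room temperature. Acetylthiocholine with DTNB then started the reaction, read colorimetrically 10 min later.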

[5] = molecular target: Acetylcholinesterase (Homo sapiens) (UniProt P22303); assay: Acetylcholinesterase (AChE) small molecule antagonists: fluorescence cell-based qHTS assay (AID 1347398); settings: Potency: AChE activity; outcome: AChE activity; further: nearly all actives have a fitted effect of over 50% in size; further: potency means the concentration at half of the fitted maximal effect
How it was run: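 Using neuroblastoma SH-SY5Y cells as the enzyme source, test chemicals are preincubated 30 min at 37 C; AChE-driven acetylthiocholine cleavage is then quantified by thiocholine-dependent Thiolite Green fluorescence after 40 min at room temperature.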

[6] = molecular target: Acetylcholinesterase (Homo sapiens) (UniProt P22303); assay: Acetylcholinesterase (AChE) small molecule antagonists: enzyme-based qHTS assay with human liver microsomes (AID 1347399); settings: Potency: qHTS inhibition; outcome: qHTS inhibition; further: nearly all actives have a fitted effect of over 60% in size
How it was run: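 Recombinant human AChE (50 mU/mL in the enzyme mix) and human liver microsomes (0.25 mg/mL final) were preincubated with compound and NADPH (0.25 mg/mL final) for 30 min at 37 C. Acetylthiocholine/DTNB was then added; thiocholine was read colorimetrically after 10 min at room temperature.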

[7] = qHTS assay to identify small molecule antagonists of the estrogen related receptor (ERR) signaling pathway - cell viability counter screen (AID 1224818; active means well fitted curve in the direction sought with a large enough effect in the repeat runs; an effect the other way counts as inactive or inconclusive)
How it was run: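 Fluorescence from CellTiter-Fluor, read 30 min after reagent addition at 37 C, measured viability of ERR cells exposed to compounds for 17.5 h. Cells had settled 6 h before dosing.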

[8] = qHTS assay to identify small molecule antagonists of the estrogen related receptor (ERR) signaling pathway (AID 1224819; active means well fitted curve in the direction sought with a large enough effect in the repeat runs; an effect the other way counts as inactive or inconclusive; further: nearly all actives have a fitted effect of over 50% in size; further: potency means the concentration at half of the fitted maximal effect)
How it was run: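 Luminescence readout (One-Glo, 30 min, RT) of ERR cell line after 18 h compound exposure at 37 C; cells seeded 2,000/well, pre-incubated 6 h, compounds pinned from DMSO stocks.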

[9] = qHTS assay to identify small molecule agonists of the estrogen related receptor (ERR) signaling pathway (AID 1224820; active means well fitted curve in the direction sought with a large enough effect in the repeat runs; an effect the other way counts as inactive or inconclusive)
How it was run: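 Following a 6 h settling period, 2,000 ERR cells per well receive DMSO-dissolved compounds by pin tool and incubate 18 h at 37 C; agonist activity is scored from One-Glo luminescence read 30 min post-addition.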

[10] = tested on: estrogen-related receptor alpha (ERRalpha) with PGC-1alpha coactivator, human; assay: qHTS assay to identify small molecule antagonists of the estrogen related receptor signaling pathway with the pleiotropic PPARgamma coactivator (PGC) (AID 1224821); further: nearly all actives have a fitted effect of over 50% in size; further: potency means the concentration at half of the fitted maximal effect
How it was run: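 Screening used NTP's PGC/ERR cells, dosed via pin tool with compound in DMSO alongside positive and negative controls. After 18 h at 37 C, One-Glo reagent sat 30 min at room temperature before luminescence detection.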

[11] = qHTS assay to identify small molecule antagonists of the estrogen related receptor signaling pathway with the pleiotropic PPARgamma coactivator (PGC) cell viability counter screen (AID 1224822; active means well fitted curve in the direction sought with a large enough effect in the repeat runs; an effect the other way counts as inactive or inconclusive)
How it was run: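 Fluorescence read-out of CellTiter-Fluor after 30 min at 37 C; PGC/ERR cells, 2,000 per well, had been exposed to DMSO-dissolved compounds for 17.5 h following a 6 h pre-incubation.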

[12] = qHTS assay to identify small molecule agonists of the estrogen related receptor signaling pathway with the pleiotropic PPARgamma coactivator (PGC) (AID 1224823; active means well fitted curve in the direction sought with a large enough effect in the repeat runs; an effect the other way counts as inactive or inconclusive)
How it was run: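 In this quantitative high-throughput screen, an 18 h, 37 C treatment of PGC/ERR cells with compounds in DMSO preceded a One-Glo luminescence read taken after 30 min at room temperature.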

[13] = qHTS assay to identify small molecule agonists of the estrogen related receptor (ERR) signaling pathway from Tox21 library (AID 1224849); settings: ERR reporter cell line, ONE-Glo luciferase, 18 h; at 92.4 µM (top of the series) unless noted; further: nearly all actives have a fitted effect of over 15% in size
How it was run: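 Luminescence readout (ONE-Glo, 30 min RT) after 18 h compound exposure at 37 C of NTP-supplied ERR reporter cells; cells were plated 6 h before compound addition by pin tool.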

[14] = A CellTox Green Cytotoxicity Assay to monitor cytotoxicity in HepG2 cells - 0 hour (AID 1224882; active means well fitted curve in the direction sought with a large enough effect in the repeat runs; an effect the other way counts as inactive or inconclusive; further: nearly all actives have a fitted effect of over 35% in size)
How it was run: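 HepG2, 600 cells/well premixed w/ CellTox Green; 5 h settle, 37 C/5% CO2; pintool cpd add (DMSO); 37 C, 40 h; fluorescence read at 0, 8, 16, 24, 32, 40 h.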

[15] = qHTS assay to identify small molecule agonists of the sonic hedgehog signaling (Shh) pathway (AID 1259368);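 further: NIH/3T3-derived 3T3Gli1-Luc cells carrying a stable Gli1-driven firefly luciferase reporter; nearly all actives have a fitted effect of over 15% in size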
How it was run: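 Read-out: firefly luciferase luminescence from a Gli1 response element reporter stably integrated in NIH/3T3-derived 3T3Gli1-Luc cells, measured 30 min at room temperature after reagent addition. Compound exposure lasted 24 hr at 37 C, 5% CO2.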

[16] = Caspase-3/7 induction in HepG2 cells by small molecules, qHTS assay (AID 1346978; active means well fitted curve in the direction sought with a large enough effect in the repeat runs; an effect the other way counts as inactive or inconclusive; further: nearly all actives have a fitted effect of over 15% in size; further: potency means the concentration at half of the fitted maximal effect)
How it was run: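 Wild-type HepG2 cells (2,000/well) were settled 5 h at 37 C, 5% CO2, then exposed to compounds in DMSO for 17 h. Caspase-3/7 activity was read by luminescence 30 min after adding Caspase-Glo 3/7 reagent at room temperature.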

[17] = Caspase-3/7 induction in CHO-K1 cells by small molecules, qHTS assay (AID 1346980; active means well fitted curve in the direction sought with a large enough effect in the repeat runs; an effect the other way counts as inactive or inconclusive; further: nearly all actives have a fitted effect of over 15% in size)
How it was run: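 Wild-type cells were seeded at 1,500 per well and settled 5 hr at 37 C, 5% CO2, then exposed to DMSO-dissolved compounds for 17 hr. Caspase-Glo 3/7 reagent was added, and luminescence was read after 30min at room temperature.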

[18] = qHTS assay to identify small molecule agonists of H2AX (AID 1224845; active means well fitted activation curve with a large enough effect in the signal ratio in the repeat runs, not every such curve was filed as active; the % refers to the signal ratio; further: potency means the concentration at half of the fitted maximal effect)
How it was run: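 Wild-type CHO-K1 cells plated overnight, then exposed 3 hr at 37C to compounds at 15 concentrations (0.76% DMSO). Lysed, then HTRF anti-pH2AX(S139)-cryptate/anti-H2AX-d2 detection after 24 hr at room temperature; emissions 665 and 620 nm.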

[19] = qHTS assay to identify small molecule HDAC inhibitors (AID 1259364; active means well fitted curve in the direction sought with a large enough effect in the repeat runs; an effect the other way counts as inactive or inconclusive;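 further: wild-type HCT-116 cells with endogenous class I/II HDAC activity; top concentration of the series differs between compounds; nearly all actives have a fitted effect of over 45% in size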)
How it was run: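 HCT-116 (wild type), 1,500 cells/well, overnight; compound 2 hr 37C 5% CO2; HDAC-Glo I/II reagent 30 min RT; luminescence readout.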
On the % scale 0 is the no-effect control and ±100 the full control effect.

Nc1cccc(C(F)(F)F)c1
inactive: Potency (Aromatase (Homo sapiens)) | Potency [1] | Potency [2] | Potency [3] | Potency [4] | Potency [5] | Potency [6]

COc1ccc(C(c2ccc(OC)cc2)C(Cl)(Cl)Cl)cc1
inactive: Potency (Aromatase (Homo sapiens)) | Potency [2] | Potency [7] | Potency [8] | Potency [9] | Potency [10] | Potency [11] | Potency [12] | activity change, positive = activation [13] -35.3% | Potency [14] | outcome [15] | Potency [16] | outcome [17] | Potency [3] | Potency [4] | Potency [6]

Brc1ccc(Br)c(Br)c1
inactive: Potency (Aromatase (Homo sapiens)) | Potency [1] | Potency [2] | Potency [18] | Potency [16] | Potency [3] | Potency [4] | Potency [5] | Potency [6]

CC(CCl)OC(C)CCl (configuration not stated)
inactive: Potency (Aromatase (Homo sapiens)) | Potency [4] | Potency [5] | Potency [6]

c1cc(OCC2CO2)cc(OCC2CO2)c1 (configuration not stated)
inactive: Potency [1] | Potency [2] | Potency [3] | Potency [4] | Potency [5] | Potency [6]
active: Potency (Aromatase (Homo sapiens)) 38.3 µM

CO/C=C(/C(=O)OC)c1ccccc1Oc1cc(Oc2ccccc2C#N)ncn1
inactive: Potency [9] | Potency [11] | Potency [12] | activity change, positive = activation [13] -64.5% | Potency [14] | outcome [19] | outcome [15] | Potency [16] | outcome [17] | Potency [3] | Potency [4] | Potency [5] | Potency [6]
active: Potency (Aromatase (Homo sapiens)) 41.1 µM | Potency [8] 4.86 µM | Potency [10] 8.31 µM

CCc1cccc(C)c1N
inactive: Potency (Aromatase (Homo sapiens)) | Potency [1] | Potency [2] | Potency [18] | activity change, positive = activation [13] 10.2% | Potency [3] | Potency [4] | Potency [6]
34.5 µM (active) and inactive: Potency [5]

O=C(O)C(c1ccc(Cl)cc1)c1ccc(Cl)cc1
inactive: Potency (Aromatase (Homo sapiens)) | Potency [16] | Potency [3] | Potency [4] | Potency [5] | Potency [6]

CC(C)=O
inactive: Potency (Aromatase (Homo sapiens)) | Potency [2] | Potency [3] | Potency [4] | Potency [5] | Potency [6]

CN1CSC(=S)N(C)C1
inactive: Potency [1] | activity change, positive = activation [13] -78.8% and -76.3% | Potency [14] | outcome [19] | outcome [15] | outcome [17] | Potency [3] | Potency [4] | Potency [5] | Potency [6]
active: Potency (Aromatase (Homo sapiens)) 4.83 µM and 3.85 µM | Potency [18] 4.48 µM | Potency [16] 7.66 µM

Fc1c(F)c(F)c(Br)c(F)c1F
inactive: Potency (Aromatase (Homo sapiens)) | Potency [1] | Potency [2] | Potency [16] | Potency [3] | Potency [4] | Potency [5] | Potency [6]

Brc1ccccc1-c1ccccc1
inactive: Potency [2] | activity change, positive = activation [13] -1.58% | Potency [16] | Potency [3] | Potency [4] | Potency [5] | Potency [6]

OCC(CBr)(CBr)CBr
inactive: Potency (Aromatase (Homo sapiens)) | Potency [2] | Potency [18] | Potency [16] | Potency [3] | Potency [4] | Potency [5] | Potency [6]

CC(CCl)OP(=O)(OC(C)CCl)OC(C)CCl (configuration not stated)
inactive: Potency (Aromatase (Homo sapiens)) | Potency [1] | Potency [2] | activity change, positive = activation [13] -19.5% | Potency [3] | Potency [4] | Potency [5] | Potency [6]

COc1ccccc1[N+](=O)[O-]
inactive: Potency (Aromatase (Homo sapiens)) | Potency [1] | Potency [2] | Potency [18] | activity change, positive = activation [13] 4.31% | Potency [16] | Potency [3] | Potency [4] | Potency [5] | Potency [6]

Nc1ccc2c3c(cccc13)-c1ccccc1-2
active: Potency [1] 21.9 µM
inactive: Potency (Aromatase (Homo sapiens)) | Potency [2] | Potency [3] | Potency [4] | Potency [5] | Potency [6]

Cc1ccccc1N=O
inactive: Potency [2] | Potency [16] | Potency [3] | Potency [4] | Potency [5] | Potency [6]

Oc1cc(Cl)cc(Cl)c1Cl
inactive: Potency [16] | Potency [3] | Potency [4] | Potency [5] | Potency [6]
active: Potency [1] 24.9 µM | Potency [2] 62.6 µM

C=CC(=O)OCCCC
inactive: Potency (Aromatase (Homo sapiens)) | Potency [3] | Potency [4] | Potency [5] | Potency [6]

C=CC(=O)OCCCCCCCC(C)C
inactive: Potency (Aromatase (Homo sapiens)) | Potency [1] | Potency [2] | Potency [18] | Potency [3] | Potency [4] | Potency [5] | Potency [6]

Oc1ccc(Cl)cc1Cc1cc(Cl)ccc1O
inactive: Potency [1] | Potency [3] | Potency [4] | Potency [5] | Potency [6]
active: Potency (Aromatase (Homo sapiens)) 31.2 µM | Potency [2] 26.6 µM

Nc1ccc(Cl)cc1Cl
inactive: Potency [2] | Potency [18] | activity change, positive = activation [13] -4.05% | Potency [16] | Potency [3] | Potency [4] | Potency [5] | Potency [6]

O=[N+]([O-])c1ccc2ncccc2c1
inactive: Potency [2] | Potency [3] | Potency [4] | Potency [5] | Potency [6]

C=CCOC(=O)c1ccccc1C(=O)OCC=C
inactive: Potency (Aromatase (Homo sapiens)) | Potency [1] | Potency [2] | Potency [18] | Potency [3] | Potency [4] | Potency [5] | Potency [6]

C[C@@]12C(=O)OC(=O)[C@]1(C)C1CCC2O1
active: Potency (Aromatase (Homo sapiens)) 3.59 µM | Potency [2] 5.31 µM | Potency [18] 22 µM | Potency [16] 0.376 µM
inactive: Potency [3] | Potency [4] | Potency [5] | Potency [6]

Cc1cccc([N+](=O)[O-])c1C
inactive: Potency (Aromatase (Homo sapiens)) | Potency [1] | Potency [2] | Potency [18] | Potency [16] | Potency [3] | Potency [4] | Potency [5] | Potency [6]
